From PubChem BioAssay
MITF primary = MITF inhibitors, primary screen, biochemical, AlphaScreen, human. AlphaScreen MITF homodimerization, bead proximity signal. inhibition, % at 2.6 µM. actives 0.91% (n = 650,000). Microphthalmia-associated transcription factor (Homo sapiens), O75030; in the data active = inhibition above about 50%;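 note: 0% = vehicle wells with protein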
FBW7 act = FBW7 E3 ligase activators, primary screen, biochemical, AlphaScreen, human; normalized activity (activation), % at 26.1 µM; actives 0.13% (n = 650,000); F-box/WD repeat-containing protein 7 (Homo sapiens), Q969H0; AlphaScreen FBW7–phospho-cyclin E peptide binding, activator screen; in the data active = normalized activity above about 1.9%;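 note: purified mutant Fbw7 with reduced substrate affinity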
TEAD-YAP block = TEAD-YAP interaction inhibition, primary screen, TEAD-YAP interaction inhibitor project, luminescence, HEK-TIYL cells. AID 1259422, 2018. actives 1.4% (n = 640,000). TEAD-Gal4/YAP UAS-luciferase luminescence. inhibition, % at 9.12 µM; in the data active = inhibition above about 32%;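 note: 0% = median of test compound wells and 100% = reference inhibitor wells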
GPR151 activ = activators of human GPR151, primary screen, cell-based, PathHunter beta-arrestin, luminescence; activation, % at 11.2 µM; AID 1508602, 2020; PathHunter beta-arrestin GPR151 cells; G-protein coupled receptor 151 (Homo sapiens), Q8TDV0; actives 1% (n = 650,000); in the data active = activation above about 4.9%;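 note: 0% = median of compound wells and 100% = cells with positive control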
Target sequence (Q8TDV0 whole entry, looked up): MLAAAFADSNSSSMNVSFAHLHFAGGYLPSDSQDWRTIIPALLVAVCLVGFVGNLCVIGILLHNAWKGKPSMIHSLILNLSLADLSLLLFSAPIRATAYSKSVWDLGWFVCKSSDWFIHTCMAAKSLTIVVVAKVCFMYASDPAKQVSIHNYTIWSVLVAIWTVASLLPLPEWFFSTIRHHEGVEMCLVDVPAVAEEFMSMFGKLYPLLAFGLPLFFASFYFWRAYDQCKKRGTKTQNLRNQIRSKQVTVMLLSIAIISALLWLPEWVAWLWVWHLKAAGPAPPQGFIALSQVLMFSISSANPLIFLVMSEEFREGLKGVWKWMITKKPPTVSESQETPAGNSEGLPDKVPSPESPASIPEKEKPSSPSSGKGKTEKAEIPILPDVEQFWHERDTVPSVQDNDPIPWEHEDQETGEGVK
An asterisk follows results filed as active; . = not tested or not shown. The list is not random: actives were taken first. Their share in the collection is about 3.4%.

SMILES | MITF primary | FBW7 act | TEAD-YAP block | GPR151 activ
Cc1ccc(OCCN(C)S(=O)(=O)c2ccc3ccccc3c2)cc1 | 0.8 | 0.1 | 5.6 | 0.0
CCN(CC)CCn1c2ccccc2n2cc(-c3ccc(Cl)c(Cl)c3)nc12 | -3.5 | 6.2* | 9.3 | -1.0
CN1C(=O)/C(=C/c2ccc(SCc3ccco3)o2)SC1=S | 56.9* | -0.9 | -17.6 | 0.2
CC(C)n1c(Nc2ccc(-n3ccnc3)cc2)nc2c(Nc3ccccc3)ncnc21 | 1.1 | -0.1 | 49.1* | -6.0
COc1cccc(C(=O)NC(=S)Nc2ccccn2)c1 | 3.1 | 0.0 | 36.2* | -2.0
CN(C)/N=C/C=C1\CCC/C(=C\c2ccc(Br)cc2)C1=O | 15.0 | -0.2 | 3.0 | 0.3
COc1ccc(-n2cc(-c3ccc(Cl)cc3)[n+]3c2SCCC3)cc1 | -0.9 | -0.1 | 26.4 | -1.0
CN(C)c1ccc(-c2nc3ccccc3c(=O)[nH]2)cc1 | 6.7 | 0.5 | 71.7* | -6.6
CC(C)NC(=O)N1CCC(c2nnc(C3CC3)s2)CC1 | 12.0 | 2.1* | 3.9 | -0.7
Cc1cc(NC2CCCCC2)nc(NCc2ccccc2)n1 | -8.5 | 0.1 | 42.9* | -0.2
O=C(O)/C=C\C(=O)NNC(=O)c1ccc(-c2ccccc2)cc1 | 21.3 | 0.2 | 2.4 | -2.7
CSc1ccc(/C=C2\C(=N)N3N=C(S(C)(=O)=O)SC3=NC2=O)cc1 | 8.0 | 0.1 | 0.9 | 3.0
COc1ccccc1NC(CC(=O)c1ccccc1)C(=O)O (configuration not stated) | -7.1 | 0.0 | 54.2* | 0.1
Cc1ccc(S(=O)(=O)N2CCCCC2CCNC(=O)C(=O)NC2CCCC2)cc1 (configuration not stated) | -0.2 | -0.1 | 3.7 | 3.7
O=C1C=CC(=NS(=O)(=O)c2cccc(C(=O)O)c2)C=C1 | 64.3* | -0.2 | -1.7 | -1.3
O=C(NN1C(=O)/C(=C/c2ccc(O)cc2)SC1=S)c1cccc(O)c1 | 0.5 | -0.5 | -2.9 | -1.0
COCCNC(=O)CN1CCN(Cc2ccccc2Cl)C1=O | 5.4 | -0.1 | -1.7 | -0.8
CC1CCCC(C)N1C(=O)COC(=O)c1ccccc1Br (configuration not stated) | -5.1 | 0.0 | 1.2 | 1.7
CCOc1ccc(CCNC(=O)c2coc(=O)c3ccccc23)cc1OCC | -3.2 | 0.1 | -0.5 | 0.6
CN(C)c1ncn(-c2ccc(Nc3nccc(-c4cncc(N5CCOCC5)c4)n3)cc2)n1 | -4.8 | -0.2 | 63.0* | -0.1
COc1cc(/C=C/C(=O)OCC(=O)NC(C)(C)C)ccc1OC(F)F | -1.9 | 0.0 | -3.5 | -1.8
CC(C)[C@@H](CO)Nc1ccc2ncc(-c3cccc(N)c3)n2n1 | -10.7 | -0.6 | 16.6 | -0.4
COCCn1c(CN2CCCC(C)C2)nc2c1c(=O)n(C)c(=O)n2C (configuration not stated) | 7.7 | -0.1 | 17.9 | 0.2
Cn1nc(CC(=O)Nc2ccc(F)c(Cl)c2)c2ccccc2c1=O | 19.1 | 1.9* | 29.7 | -1.1
Cc1cccc(CNC(=O)C(=O)Nc2ccccc2Cl)c1 | 6.0 | 0.1 | 4.2 | -0.1
SMILES | MITF primary | FBW7 act | TEAD-YAP block | GPR151 activ
Cc1cc(CN(C)C(=O)CC2(c3ccccc3C)CC(=O)N(Cc3cccnc3)C2=O)n[nH]1 (configuration not stated) | -4.8 | -0.1 | -9.3 | 1.4
O=C(N/N=C/c1c(O)ccc2ccccc12)c1ccc(=O)[nH]n1 | 67.8* | -0.8 | 86.2* | 0.2
c1ccc(CNc2ccnc(Nc3ccc(N4CCOCC4)cc3)n2)cc1 | 10.4 | -0.4 | 41.4* | 0.7
O=C(c1ccc(S(=O)(=O)c2ccc(Br)cc2)c([N+](=O)[O-])c1)N1CCCCCC1 | 14.9 | 0.1 | 34.9* | 0.7
C=CCn1c(=C(C#N)C#N)s/c(=C\c2ccc(OC(F)F)cc2)c1=O | -4.2 | 0.0 | -15.2 | -0.2
Cc1occc1C(=O)Nc1ccc(F)cc1 | -8.0 | -0.2 | -28.4 | -5.0
Cc1cccc(OCCCCNCCO)c1C | -7.6 | 0.1 | 13.0 | -0.7
CCn1c(=NC(=O)c2ccc(S(=O)(=O)N(C)C)cc2)sc2cc(OC)c(OC)cc21 | -3.3 | 0.1 | 1.8 | -2.2
NC(=O)c1cc(F)ccc1Nc1ccnc(Nc2ccc(N3CCOCC3)cc2)c1 | 16.9 | -0.3 | 17.6 | 3.6
CC1(C)CC(=O)C2=C(C1)OC(N)=C(C#N)C2c1cc(C(C)(C)C)c(O)c(C(C)(C)C)c1 (configuration not stated) | 10.9 | 0.3 | 80.1* | 1.1
NC(=O)C1CCN(C(=O)c2ccc3c(=O)n(C4CCCCC4)c(SCC(=O)N4CCCc5ccccc54)nc3c2)CC1 | 0.5 | -0.1 | 6.1 | -1.7
CC(=O)Nc1nc(C)c(-c2cn3cccnc3n2)s1 | 1.6 | -0.2 | -13.6 | -0.7
COc1ccc(N(CC(=O)NCCC(C)C)C(=O)c2snc(C(N)=O)c2N)c(OC)c1 | -2.0 | 1.0 | -8.8 | -0.2
Cc1ccc(NC(=O)C2C3C=CC4(O3)C2C(=O)N(Cc2ccccc2F)C4C(=O)NC2CCCCC2)cc1 (configuration not stated) | 5.5 | 0.3 | 2.9 | 0.8
CCCNC(=O)Cn1cnc2sc(C(=O)NCCCOC)c(C)c2c1=O | -1.1 | 3.2* | -3.4 | -2.0
COc1ccccc1N1CCN(C2CC(=O)N(c3ccc(C)cc3)C2=O)CC1 (configuration not stated) | 13.4 | 0.3 | 7.5 | -0.4
COc1ccc(Nc2cc(C)nc(-n3nc(C)cc3C)n2)cc1OC | 4.5 | 0.3 | 69.2* | -1.1
O=C(O)C1Nc2ccc([N+](=O)[O-])cc2C2C=CCC12 (configuration not stated) | 85.3* | -0.3 | 1.8 | -1.4
Cc1cc(NS(=O)(=O)c2ccc(Cl)cc2)nn1CC(=O)NCc1ccco1 | -1.2 | -0.3 | -8.3 | 1.0
CN1CCN(c2ccc([N+](=O)[O-])cc2C(=O)c2ccc(Cl)cc2)CC1 | -7.7 | -0.1 | 41.4* | 1.6
CCN1/C(=C/C=C/c2sc3c(C)cccc3[n+]2CC)Sc2c(C)cccc21 | 32.8 | 0.2 | 44.4* | -1.0
CCCCC[C@H]1O[C@H]1C/C=C\C/C=C\C/C=C\CCCC(=O)O | -3.1 | . | . | -2.0
